This is an account of results in PubChem BioAssay AID488847 (NMMLSC, 2010).

Hit rate of the full screen: of about 330,000 compounds, about 1,900 (0.58%) were called active.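 How the source made its calls: active means inhibition of aptamer binding above 40%, roughly 3 SD of noise, on plates passing a quality check; inactive means the rest.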 What follows is part of a selection rich in actives, with near analogues and random picks from the rest.

This experiment deals with Beta-adrenergic receptor kinase 1 (Homo sapiens) (UniProt P25098). The experiment is described as follows: compounds blocking aptamer binding on GRK2 – biochemical, human GRK2, bead flow cytometry, HTS, primary screen (AID 488847).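 Further: median bead fluorescence of bound FAM aptamer so fluorescent compounds give negative values.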 The settings on record: FAM-aptamer displacement from GRK2, at 10 µM, hits give high values. For orientation: Flow cytometry measures light scatter and fluorescence of single cells or particles in a stream.
Beta-adrenergic receptor kinase 1 (Homo sapiens), sequence (P25098 whole entry, looked up): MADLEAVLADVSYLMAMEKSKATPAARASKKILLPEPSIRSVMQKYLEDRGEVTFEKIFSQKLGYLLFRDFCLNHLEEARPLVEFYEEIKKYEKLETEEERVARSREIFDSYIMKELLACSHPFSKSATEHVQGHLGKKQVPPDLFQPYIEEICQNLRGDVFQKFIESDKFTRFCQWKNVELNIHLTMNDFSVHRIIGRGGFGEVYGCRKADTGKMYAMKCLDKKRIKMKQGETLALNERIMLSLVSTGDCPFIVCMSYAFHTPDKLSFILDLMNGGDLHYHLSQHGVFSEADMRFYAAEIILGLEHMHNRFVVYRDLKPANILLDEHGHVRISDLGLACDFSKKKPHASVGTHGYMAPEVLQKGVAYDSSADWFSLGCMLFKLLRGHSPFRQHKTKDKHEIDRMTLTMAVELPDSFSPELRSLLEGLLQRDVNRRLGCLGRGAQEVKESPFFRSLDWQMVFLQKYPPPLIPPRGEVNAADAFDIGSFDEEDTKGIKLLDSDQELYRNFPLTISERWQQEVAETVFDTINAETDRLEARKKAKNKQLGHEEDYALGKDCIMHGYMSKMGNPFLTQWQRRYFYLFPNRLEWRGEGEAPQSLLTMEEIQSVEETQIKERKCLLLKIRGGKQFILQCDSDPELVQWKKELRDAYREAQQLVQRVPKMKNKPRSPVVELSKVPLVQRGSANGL
With `Cc1c(C(=O)O)cccc1-n1c(C)cc(/C=C2\C(=O)NC(=O)N(c3ccc4c(c3)OCO4)C2=O)c1C`, the inhibition of aptamer binding is 75% (active). With `O=C1NC(=O)N(Cc2ccco2)C(=O)/C1=C\c1cccn1CCOc1ccccc1`, the inhibition of aptamer binding was 5% (inactive). `Cc1ccc(-n2c(C)cc(/C=C3\C(=O)NC(=O)N(C)C3=O)c2C)cc1C`: the inhibition of aptamer binding is 3% (inactive). For `COc1ccc(Br)cc1CNCCc1cccc(Cl)c1`, the inhibition of aptamer binding is 0% (inactive).

As for `Cc1cc(C=C2C(=O)NC(=O)NC2=O)c(C)n1-c1ccncc1`, the inhibition of aptamer binding was 2% (inactive). For `O=C1NC(=O)N(Cc2ccco2)C(=O)/C1=C\c1ccc(-c2ccc(F)cc2)o1`, the inhibition of aptamer binding is 15% (inactive). As to `CC[N+]1(C)CCCC(OC(=O)C(O)(c2ccccc2)c2ccccc2)C1` (stereo not given), the inhibition of aptamer binding was 0% (inactive). Consider `COc1ccc(N2C(=O)/C(=C/c3ccco3)C(=O)NC2=S)cc1`, for which the inhibition of aptamer binding was 96% (active). Take `O=C1NC(=O)C(C/C=C/c2ccccc2)C(=O)N1`: the inhibition of aptamer binding was 1% (inactive). As for `CN(C)CC1CCCCC1OC(=O)c1ccc(Cl)c(Cl)c1` (stereo not given), the inhibition of aptamer binding is 0% (inactive).
